AMA1 RON2 block – inhibitors of Plasmodium falciparum AMA1-RON2 interaction | AlphaScreen AMA1-biotinylated RON2 peptide binding | Potency, µM (series often up to 58.2 µM), without a hit: top-dose activity change, negative = inhibition, hits mostly inhibitors | actives 0.2% (n = 360,000) | AID 720542;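 further: potency means the concentration at half of the fitted maximal effect; 0% = vehicle wells and -100% = peptide control; nearly all actives have a fitted effect of over 45% in size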
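AMA1 (3D7) with his tag at 25 nM final met compounds first, then biotinylated RON2 peptide at 25 nM; detection used donor plus acceptor beads, 10 µg/mL apiece, read by AlphaScreen after 30 min at room temperature.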
Cycloheximide cs – counter-screen hit for Shiga toxin inhibitors, cycloheximide; AID 2314; cell reporter, cycloheximide protein synthesis inhibition counterscreen; max response, %; actives 12% (n = 300,000); in the data active means max response mostly above about 13%, no sharp cut-off; inactive means mostly below about 14%; further: read at 38.3 µM for the half of the compounds with a filed dose; 0% is about no effect
Shiga toxin inh – inhibitors of Shiga toxin in Vero cells. Vero cells, Shiga toxin protein synthesis inhibition reporter. actives 9.2% (n = 290,000). AID 2315. inhibition, % at 38.7 µM; in the data active means inhibition mostly above about 28%, no sharp cut-off; inactive means mostly below about 43%; further: 0% is about no effect
Pf growth 48h – P. falciparum growth inhibition at 48 hours (one generation); actives 5.9% (n = 310,000); P. falciparum luciferase growth in erythrocytes, 48 h; AID 504832; Potency, µM (highest dose often 28.7 µM), for inactives: at the top dose activity change, negative = inhibition, most hits filed as inhibitors; further: potency means the concentration at half of the fitted maximal effect; on the % scale 0 is the no-effect control and ±100 the full control effect
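Cell-based growth assay: transgenic P. falciparum expressing firefly luciferase, cultured in red cells within RPMI 1640 containing 0.5% w/v Albumax, 24 mM bicarbonate and gentamycin. A drop in luciferase activity indicates inhibition.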
Pf growth 96h – P. falciparum growth inhibition at 96 hours. AID 504834. Potency, µM (highest dose often 28.7 µM), for inactives: at the top dose activity change, negative = inhibition, usual class: inhibitors. actives 6.9% (n = 320,000). P. falciparum luciferase reporter growth, 96 h; further: potency means the concentration at half of the fitted maximal effect; on the % scale 0 is the no-effect control and ±100 the full control effect
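Cell-based qHTS: luciferase-tagged P. falciparum in erythrocytes (2% hematocrit, 0.05% parasitemia final) incubated with compounds for 96 hours, 37 C, 5% CO2; luciferase detection reagent then added and luminescence measured.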
HCV inhibitor – blocks hepatitis C virus; Huh7.5.1 HCVcc-Cre infection, luciferase reporter, 44 h; Potency, µM (highest dose often 41.8 µM), for the others: at the highest dose activity change, negative = inhibition, most hits filed as inhibitors; actives 3.4% (n = 340,000); AID 651820; further: potency means the concentration at half of the fitted maximal effect; on the % scale 0 is the no-effect control and ±100 the full control effect
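1,000 cells/well; 4 h culture; + compound; + HCVcc-Cre (~0.5 moi); 44 h; luciferase substrate, RT 15 min; read 15 sec.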
* = called active by the depositor; i = inactive; ? = inconclusive; . = not tested or not shown; + = active, no number; [ ] = another dose, or the depositor's remark. Most compounds without a hit are left out; they make up all but 21% or so of the library. Unless noted, the call rests on the fitted dose curve; in most records, active means well fitted curve in the direction sought with a large enough effect; inconclusive means small, poorly fitted or top-dose-only effect, or another doubt; inactive means no such curve, though single readings can be large; an effect the other way counts as inactive or inconclusive.

SMILES | AMA1 RON2 block | Cycloheximide cs | Shiga toxin inh | Pf growth 48h | Pf growth 96h | HCV inhibitor
CCc1cc(C(=O)N=Nc2c(O)[nH]c3c(Br)cc(Br)cc23)c2ccccc2n1 | 11.4% | -1.5 | -12.7 | -24.1% | 4.65µM* | -5.8%
COc1ccc(COCC(O)CN2CCC(CN3C(=O)c4cccc5cccc(c45)C3=O)CC2)cc1OC (configuration not stated) | 4.9%[2.32 µM] | -6.1 | -7.6 | ? | 11.7µM* | ?
C=CCn1c(COc2ccc3c(c2)CCCC3)nnc1SCC(=O)Nc1cccc(SC)c1 | -8.1% | 46.7* | 58.0* | -22.3% | -7.0% | 11.2µM*
Cc1nn(C)c(C)c1S(=O)(=O)N(CC(=O)N1CCc2ccccc21)c1ccc(C(C)C)cc1 | -2.4% | -6.7 | -23.1 | . | ? | -1.4%
CCc1ccc(NC(=O)CCCN2C(=O)C3CC=CCC3C2=O)cc1 (configuration not stated) | -14.1% | 72.3* | 97.2* | -6.6% | -3.3% | -3.8%
COc1ccc(NC(=O)OC(CN2CCCCC2)C(F)(F)F)cc1 (configuration not stated) | 0.1% | 21.4* | 21.1 | 30.8% | 40.4% | 4.1%
COc1ccc2nc(NC(=O)C3CCCN(S(=O)(=O)c4cccs4)C3)sc2c1 (configuration not stated) | -16.4% | 2.2 | -2.0 | 9.28µM* | ? | 12.6µM*
COc1cccc2[nH]c3ccccc3c(=O)c12 | 6.1% | -4.0 | . | ? | ? | -4.1%
Clc1ccc(-c2nc3ccc(Br)cn3c2Cc2cccc(Cl)c2)cc1 | -4.6% | . | . | . | . | .
N#Cc1cccc(NC(=O)CCc2ccc(S(=O)(=O)N3CCOCC3)cc2)c1 | -8.4% | . | . | . | . | 1.0%
CCOC(=O)C1=C(C)N(c2ccc(OC)cc2)C(=O)/C1=C\c1cccs1 | 21.3% | 6.2 | 2.2 | -4.5% | 23.2% | 12.6µM*
C[C@H]1CC[C@H]2C(=O)N3[C@H](c4cccc(N5CCCC5=O)c4)[C@@H](C)CC[C@H]3C(=O)N2[C@@H]1c1cccc(N2CCCC2=O)c1 | . | -4.4 | -5.9 | ? | ? | -9.2%[8.37 µM]
Cc1ccc2nc(N(CCCN(C)C)C(=O)c3ccc(S(=O)(=O)N4CCOCC4)cc3)sc2c1 | 1.3% | -2.7 | -8.3 | -24.1% | 0.9% | -11.3%
O=C1O/C(=C/c2ccccc2)c2ccccc21 | 57.4% | 65.1* | + | 2.0% | 49.0% | -20.9%
CC(C)(C)n1ncc2c(=O)n(CC(=O)N3CCc4ccccc43)cnc21 | -3.6% | 11.6* | 68.6* | 19.7% | ? | 2.1%
O=c1[nH]ncn1-c1ccc(Br)cc1 | 7.3% | -3.2 | -10.0 | 6.1% | ? | 13.4%
CC(=O)Nc1ccc(N2C(=O)c3ccc(S(=O)(=O)c4ccc(C(=O)O)cc4)cc3C2=O)cc1 | -18.2% | -2.5 | -14.5 | 11.7µM* | 0.2% | 13.4%
CCOc1ccccc1C(=O)Nc1cc2c(cc1N1CCCC1)n(CC)c(=O)n2CC | -23.0% | -3.7 | -9.6 | ? | -12.5% | ?
COc1ccc(-c2nnc(SCC(=O)N3CCOCC3)o2)cc1 | 2.0% | 16.8 | 122.2* | 140.6% | . | 0.2%
CC(CCc1ccccc1)NC(=O)c1ccccc1F (configuration not stated) | 28.4% | 1.7 | 12.8 | -17.7% | -7.7% | 10.4%
CC(=O)Nc1ccc(S(=O)(=O)N2CCN(C(=O)c3ccco3)CC2)cc1 | 0.8% | 21.2* | -4.6 | 44.7%[0.00184 µM] | ? | -1.6%
FC(F)(F)c1ccccc1-c1ccc2nncn2c1 | -2.1% | . | . | . | . | .
CCCn1c(=O)c(C(=O)Nc2ccccc2)c(O)c2ccccc21 | 15.6% | -1.4 | 15.6 | 32.6% | 2.7% | 4.2%
CCc1ccc(-c2cc(C)no2)cc1S(=O)(=O)N1CCN(c2cc(C)ccc2C)CC1 | -6.2% | -2.2 | 2.9 | 13.1µM* | 11.5% | ?
CCOC(=O)c1cnc2ccc(OCC)cc2c1N1CCN(c2ccccc2OC)CC1 | -15.3% | -4.7 | -21.4 | . | 36.0% | ?
SMILES | AMA1 RON2 block | Cycloheximide cs | Shiga toxin inh | Pf growth 48h | Pf growth 96h | HCV inhibitor
CCCCOC(=O)/C(=C/C=C/c1ccccc1)NC(=O)c1ccccc1 | 16.1% | 48.6* | 40.8 | ? | -21.8% | ?
O=C(CN1C(=O)N/C(=C\c2ccccc2OCc2ccc(C(=O)O)cc2)C1=O)Nc1ccc(F)cc1 | 3.2% | -0.5 | -6.1 | 8.3% | 5.22µM* | 25.4%
Cc1ccc(C(=O)N2CC=C(c3ccccc3)CC2)s1 | 0.3% | . | . | 10.4µM* | 1.4% | -3.1%
CCOC(=O)c1cccc(C2=CC(=O)C[C@H](c3ccc(OC)c(OC)c3)C2)c1 | -16.1% | . | . | 10.4µM* | ? | 12.6µM*
O=C(c1cc(-c2ccccc2O)on1)N1CCCCCC1 | 11.6% | 34.4* | 104.0* | 29.4% | 44.2% | -8.8%
CC(CNC(=O)C1CCCN(S(=O)(=O)N2CCOCC2)C1)c1ccccc1 (configuration not stated) | 8.7% | -2.3 | -3.1 | ? | ? | 21.9%
Cc1coc2c1C(=O)C(=O)c1c-2ccc2c(C)cccc12 | ? | 18.1* | 35.4* | ? | ? | 2.6%
CCn1c(CNc2nc3ccccc3n2C(C)C)nc2ccccc21 | 8.6% | -1.1 | -11.0 | ? | 11.7µM* | -22.1%
O=C(Nc1ccc(N2CCCC2)cc1)c1ccccc1[N+](=O)[O-] | -11.9% | 19.1* | 80.2 | 32.6% | 117.1% | ?
COc1ccc(Br)c(Cn2c(C)c(C(=O)NCc3ccc(F)cc3)sc2=O)c1 | -11.5% | . | . | . | . | .
Clc1ccc(C2=NNC(=NCC3CCCO3)SC2)cc1 (configuration not stated) | 27.6% | 60.5* | 160.0* | 104.3% | ? | 1.0%
CCC1CN(C(=O)NCc2cccc(OC)c2)c2ccccc2O1 (configuration not stated) | 9.4% | 2.3 | 4.6 | -8.0% | 40.3% | ?
CN1CC(=O)NC1=NC(=O)c1ccc(Cl)c(S(=O)(=O)N2CCCCCC2)c1 | -7.4% | -2.9 | -20.6 | ? | 8.28µM* | -18.5%
COc1cc2cc(C(=O)Nc3ccc4c(c3)OCCO4)[nH]c2cc1OC | -7.8% | 47.1* | 102.6* | -1.4% | -12.4% | ?
COc1cc2c(cc1OC)C1O[C@](CCCCN3C(=O)c4ccccc4C3=O)(C2)Oc2c1c(=O)oc1ccccc21 | . | -2.3 | i | ? | ? | .
CC(C)=C(NC(=O)c1ccccc1)C(=O)NC(Cc1ccccc1)C(=O)O (configuration not stated) | 1.3% | -5.1 | -11.7 | -0.9% | -15.7% | 9.6%
Cc1cccn2c(=O)c(/C=C(\C#N)C(=O)NCc3ccccc3)c(N3CCC(C(N)=O)CC3)nc12 | -10.3% | 1.0 | -10.5 | 2.5% | 0.0% | -13.5%
COCCCNC(=O)C1CCN(C(=O)c2oc3cc4sc(N(C)C)nc4cc3c2C)CC1 | -12.0% | 35.8* | 60.5* | 9.8% | ? | -26.7%
CC1CCN(C(=O)C2CCN(C(=O)c3cc4sccc4n3Cc3ccc(F)cc3)CC2)CC1 | 17.0% | -1.8 | -4.9 | ? | 30.8% | -27.7%
COCCNc1nc(NCc2cc(-c3ccc(OC)cc3)no2)c2sccc2n1 | -10.2% | . | . | . | . | .
CS(=O)(=O)N1CCN(c2ccccc2NC(=O)c2cc3ccccc3o2)CC1 | 7.5% | -5.0 | -8.0 | ? | 23.3% | ?
O=C(Cc1cccc(NC(=O)C2CCN(C(=O)C3CCC3)CC2)c1)Nc1cccc(C(=O)N2CCOCC2)c1 | -3.2% | . | . | . | . | -5.0%[8.37 µM]
COc1cc(OC)cc(C(=O)NCc2ccc3c(c2)cc(C)n3C)c1 | ? | -6.9 | 16.4 | -17.1% | 9.28µM* | -21.7%
CC(=O)Nc1ccccc1OCC(=O)N(Cc1ccccc1)C(C)C | -0.6% | -0.9 | -9.1 | -19.9% | ? | 15.8µM*

Screens as filed in PubChem BioAssay.
